Test [1] in a line: A549 cell viability effects, profiling panel, calcein-AM fluorescence, 48 h, basal (AID 1162). Further: test concentration not given here. The note with it: higher = more signal.
Test [2] is described as follows: adipocyte viability effects, profiling panel, cell-based, 3T3-L1 adipocytes, calcein-AM fluorescence, 48 h, basal (AID 1163). Further: test concentration not given here. The note with it: 3T3-L1 adipocytes viability, higher = more signal.
Test [3] can be described thus: HepG2 cell viability effects, profiling panel, calcein-AM fluorescence, 48 h, basal (AID 1164). Further: test concentration not given here. The note with it: higher = more signal.
The nature of test [4]: MM1S cell viability effects, profiling panel, calcein-AM fluorescence, 48 h, basal (AID 1165).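 Further: viability of MM1S multiple myeloma cells under basal unstimulated conditions; test concentration not given here.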 The note with it: higher = more signal.
Test [5] can be described thus: basal RPMI8226 viability, no added stimulus, profiling panel, cell-based, calcein-AM fluorescence, 48 h, PK04 Diversity Set (AID 1166).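 Further: cells grown under basal conditions without added stimulus; test concentration not given here.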 The note with it: RPMI8226 myeloma viability, higher = more signal.
A short description of test [6]: basal HepG2 mitochondrial membrane potential changes, profiling panel, cell-based, JC-1 fluorescence, 24 h, 100 nL compound (AID 1167). Further: test concentration not given here. The note with it: higher = more signal.
Test [7] is described as follows: basal 3T3-L1 adipocyte mitochondrial potential changes, profiling panel, cell-based, JC-1 fluorescence, 3T3-L1 adipocytes, 24 h, 100 nL compound (AID 1168). Further: test concentration not given here. The note with it: JC-1 mitochondrial fluorescence, higher = more signal, called active from +8 up or from −8 down.
The nature of test [8]: basal RPMI8226 mitochondrial membrane potential changes, profiling panel, cell-based, JC-1 fluorescence, 24 h, 100 nL compound (AID 1169). Further: test concentration not given here. The note with it: RPMI8226 myeloma, JC-1 mitochondrial potential fluorescence, higher = more signal.
The nature of test [9]: basal MM1S mitochondrial membrane potential changes, profiling panel, cell-based, JC-1 fluorescence, 24 h, 100 nL compound (AID 1170). Further: test concentration not given here. The note with it: higher = more signal.
A short description of test [10]: A549 lung cancer cell viability effects, profiling panel, resazurin fluorescence, 24 h, PK04 Diversity Set (AID 1171). Further: test concentration not given here. The note with it: higher = more signal, called active from +8 up or from −8 down. On the technique in general: Resazurin is reduced to fluorescent resorufin, in cell work by metabolically active cells.
Test [11] can be described thus: HepG2 liver cancer cell viability effects, profiling panel, resazurin fluorescence, 24 h, PK04 Diversity Set (AID 1172). Further: test concentration not given here. The note with it: higher = more signal.
Test [12] is described as follows: basal S. cerevisiae growth modulation, no modifier, primary screen, OD600, strain BY4716, 24 h, basal condition (AID 1173). The note with it: OD600, 24 h, higher = more signal, called active from +8 up or from −8 down.
Test [13] in a line: MM1S myeloma cell viability, profiling panel, resazurin fluorescence, basal, 24 h, PK04 Diversity Set (AID 1174). Further: test concentration not given here. The note with it: higher = more signal, called active from +8 up or from −8 down.
The target in test [14] is Dihydroorotate dehydrogenase (quinone), mitochondrial (Plasmodium falciparum (isolate 3D7)) (UniProt Q08210). Put plainly: PfDHODH enzyme inhibitors, primary screen, biochemical, C-terminal His tag, absorbance 600 nm (AID 1175).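 Further: recombinant parasite enzyme with a five histidine tag at its C terminus; test concentration not given here.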 The note with it: DCIP absorbance 600 nm, higher = more signal, called active from +8 up or from −8 down.
Chain of Dihydroorotate dehydrogenase (quinone), mitochondrial (Plasmodium falciparum (isolate 3D7)) (Q08210 whole entry, looked up): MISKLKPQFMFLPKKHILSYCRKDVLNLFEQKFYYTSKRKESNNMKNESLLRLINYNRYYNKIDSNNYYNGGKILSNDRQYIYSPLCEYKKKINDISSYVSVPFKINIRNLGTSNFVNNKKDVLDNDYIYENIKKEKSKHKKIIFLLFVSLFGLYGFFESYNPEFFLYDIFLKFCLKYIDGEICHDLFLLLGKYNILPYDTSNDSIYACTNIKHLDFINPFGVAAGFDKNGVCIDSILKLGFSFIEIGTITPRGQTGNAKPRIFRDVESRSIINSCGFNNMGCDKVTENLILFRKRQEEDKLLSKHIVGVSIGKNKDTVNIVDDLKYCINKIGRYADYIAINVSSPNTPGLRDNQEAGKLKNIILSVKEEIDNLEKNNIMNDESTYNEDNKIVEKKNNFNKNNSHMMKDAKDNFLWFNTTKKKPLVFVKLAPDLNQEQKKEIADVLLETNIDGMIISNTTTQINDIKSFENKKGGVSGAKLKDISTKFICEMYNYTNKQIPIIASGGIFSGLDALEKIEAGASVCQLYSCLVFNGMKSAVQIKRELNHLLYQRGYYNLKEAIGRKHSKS
Test [15] in a line: P. aeruginosa biofilm formation inhibitors, primary screen, strain PAO1, LB-PBS medium, absorbance 600 nm (AID 1176). Further: test concentration not given here. The note with it: P. aeruginosa PAO1 growth/biofilm, A600, 12 h; higher = more signal.
Test [16] in a line: S. cerevisiae RM11-1a growth modifiers, primary screen, strain RM11-1a, OD600, basal, 24 h (AID 1177).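 Further: cultures grown under basal conditions with no added stressor; test concentration not given here.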 The note with it: OD600, 24 h, higher = more signal, called active from +8 up or from −8 down.
A short description of test [17]: E. coli acrAB mutant growth effects, primary screen, E. coli filamentation inducers, strain DRC39, OD650, 24 h (AID 1178).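 Further: growth measured as culture turbidity by optical density at 650 nm; test concentration not given here.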 The note with it: higher = more signal, called active from +8 up or from −8 down.
Test [18] in a line: E. coli acrAB mutant growth effects, primary screen, E. coli filamentation inducers, strain DRC39, OD650, 48 h (AID 1179).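 Further: screen aims at cell division blockers that make cells filament.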 The note with it: E. coli DRC39 delta-acrAB growth, higher = more signal, called active from +8 up or from −8 down.
The nature of test [19]: RPMI8226 myeloma cell viability, profiling panel, resazurin fluorescence, basal, 24 h, PK04 Diversity Set (AID 1180).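 Further: RPMI8826 multiple myeloma cell line at 5000 cells per well; test concentration not given here.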 The note with it: higher = more signal.
Test [20] addresses E3 ubiquitin-protein ligase XIAP (Homo sapiens) (UniProt P98170). Put plainly: XIAP binders, primary screen, biophysical, small-molecule microarray, fluorescence 635 nm (AID 1181).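 Further: score merges 667 nm emission and signal to noise over triplicate slides.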 The note with it: small-molecule microarray binding, higher = more signal.

SMILES strings stand for the structures. Activity calls are given as the source filed them. Unless noted, how the calls were made is not given here.

Chain of E3 ubiquitin-protein ligase XIAP (Homo sapiens) (P98170 whole entry, looked up): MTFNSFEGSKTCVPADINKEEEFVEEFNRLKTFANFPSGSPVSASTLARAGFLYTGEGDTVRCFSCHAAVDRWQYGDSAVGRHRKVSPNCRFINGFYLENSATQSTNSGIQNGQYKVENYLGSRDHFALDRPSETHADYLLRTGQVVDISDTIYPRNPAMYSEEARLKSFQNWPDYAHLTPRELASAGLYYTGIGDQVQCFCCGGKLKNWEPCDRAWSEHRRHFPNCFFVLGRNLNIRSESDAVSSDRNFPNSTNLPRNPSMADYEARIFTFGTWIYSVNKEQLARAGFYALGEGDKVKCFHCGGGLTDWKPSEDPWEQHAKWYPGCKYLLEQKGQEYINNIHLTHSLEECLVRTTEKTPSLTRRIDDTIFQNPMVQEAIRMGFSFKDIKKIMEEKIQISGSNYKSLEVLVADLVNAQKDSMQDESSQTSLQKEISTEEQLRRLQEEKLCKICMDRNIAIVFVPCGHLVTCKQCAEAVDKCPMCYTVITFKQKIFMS

As to `CC(C)C(=C=CC[C@@H](O)c1ccccc1OCCO)C[C@@H](O)COCc1ccccc1`, the z-score in test [1] is 1.03; in test [2] it was 0.435; in test [3], 0.146; in [4] it was -0.338; in test [5], -0.399; in [6], 0.324. Also, the z-score in test [7] is 0.791 (inactive); in test [8], 0.0761; in test [9] it was 0.339; in test [10] it was 0.15 (inactive); in test [11], 0.669; in test [12], -15.5 (active). The z-score in test [13] was 0.304 (inactive); in [15], 0.354 (inactive); in test [16], -4.06 (inactive); in [17] it was 2.28 (inactive); in test [18], 1.51 (inactive); in [19], 0.424. Also, the composite z-score in test [14] is -5.41 (inactive); in [20], 0.109.

With `COC(=O)[C@@]1(Cc2ccc(OC)cc2)[C@H]2c3cc(C(=O)N(C)C)n(CCc4c[nH]c5ccc(O)cc45)c3C[C@H]2CN1C(=O)c1ccccc1`, the z-score in test [1] was -1.66; in test [2], -0.737; in [3], 0.197; in test [4], -1.98; in test [5], -1.32; in test [6], 0.941. Also, the z-score was -0.966 (inactive) in test [7]; -0.564 in test [8]; -1.37 in [9]; -1.33 (inactive) in test [10]; -0.855 in test [11]; 1.29 (inactive) in test [12]. The z-score is -1.64 (inactive) in test [13]; 0.15 (inactive) in [15]; 0.599 (inactive) in test [16]; -0.135 (inactive) in test [17]; 0.301 (inactive) in test [18]; -2.36 in test [19]. Moreover, the figures for the composite z-score in test [14] and in [20] were -0.568 (inactive) and 0.201, respectively.

With `COc1cc2c(cc1O)C(C)N(Cc1cc3c(cc1Br)OCO3)CC2` (stereo not given), the z-score in test [1] is -0.279; in [2], 0.453; in test [3], -0.346; in test [4], -0.981; in [5], -0.308; in test [6], -0.378. Moreover, the z-score was 0.168 (inactive) in test [7]; -0.481 in test [8]; 0.71 in test [9]; -0.807 (inactive) in test [10]; -0.587 in test [11]; -0.272 (inactive) in test [12]. Also, the z-score in test [13] was 0.297 (inactive); in test [15], -0.351 (inactive); in [16], 0.526 (inactive); in [17] it was 0.553 (inactive); in test [18], 0.0553 (inactive); in test [19], 0.538. For the same molecule, the composite z-score in test [14] was -9.46 (active); in test [20], -0.157.

As to `NC(=O)NCC#Cc1ccc2c(c1)[C@]1(C(=O)N2)[C@H](c2ccc(O)cc2)N2[C@H](c3ccccc3)[C@H](c3ccccc3)OC(=O)[C@H]2[C@@H]1C(=O)Nc1nc2ccccc2s1`, the z-score in [1] was 0.421; in test [2], 1.17; in [3] it was 0.157; in [4], -0.168; in test [5], 0.496; in test [6], -3.24. The z-score in test [7] is 0.352 (inactive); in test [8] it was -1.16; in test [9], -2.12; in test [10] it was 0.754 (inactive); in [11], 0.971; in test [12], 3.54 (inactive). Moreover, the z-score in [13] is 0.972 (inactive); in [15], 4.48 (inactive); in test [16] it was 5.85 (inactive); in test [17], 1.04 (inactive); in [18], 1.19 (inactive); in test [19], 0.388. The composite z-score in test [14] is -0.579 (inactive); in test [20], 0.591.

Regarding `CCOC(=O)C1=CC[C@@H](c2cc(Cl)ccc2Cl)N(S(=O)(=O)c2ccc(C)cc2)[C@H]1c1ccc(OC)cc1`, the z-score in test [1] is -0.41; in [2], -0.603; in [3] it was 0.118; in [4], -0.852; in test [5] it was 0.199; in [6], 1.17. Besides, the z-score was -1 (inactive) in [7]; 0.642 in test [8]; -2.07 in test [9]; -0.629 (inactive) in test [10]; 0.292 in test [11]; 2.05 (inactive) in [12]. Also, the z-score in [13] is -1.34 (inactive); in test [15], 0.0767 (inactive); in test [16] it was 2.28 (inactive); in test [17], -0.61 (inactive); in [18], -1.03 (inactive); in test [19], -1.97. In addition, the composite z-score in test [14] was 0.658 (inactive); in [20], 0.179.

As for `O=C1NC(=O)C2C1C=CC(C(O)c1cc(C(F)(F)F)cc(C(F)(F)F)c1)N2Nc1ccc(Cl)cc1Cl` (stereo not given), the z-score in test [1] is -3.02; in test [2], 0.0578; in test [3], -2.76; in test [4], -3.69; in test [5], -3.56; in [6], -2.94. Moreover, the z-score in [7] was -1.19 (inactive); in [8] it was -0.387; in test [9] it was 0.4; in test [10], -1.24 (inactive); in [11], -1.71; in test [12] it was -4.29 (inactive). For the same molecule, the z-score was -1.99 (inactive) in test [13]; 1.43 (inactive) in test [15]; 1.1 (inactive) in [16]; -1.14 (inactive) in test [17]; -1.13 (inactive) in test [18]; -2.37 in test [19]. For the same molecule, the results for the composite z-score in test [14] and in test [20] were -0.195 (inactive) and 0.214, respectively.

For the molecule `CC(C)N1C(=O)[C@@]2(c3ccc([N+](=O)[O-])cc3)CC(=O)N(C3CCCCC3)[C@@H]2c2ccc(CO)cc21`, the z-score is -0.0841 in [1]; -0.0435 in test [2]; -0.647 in test [3]; -0.331 in [4]; 0.311 in test [5]; -0.0357 in test [6]. Also, the z-score in test [7] is -0.14 (inactive); in test [8] it was -0.0593; in [9] it was -0.843; in test [10], 2.09 (inactive); in test [11], 1.86; in test [12], 0.833 (inactive). Besides, the z-score in test [13] was 0.927 (inactive); in test [15], -0.0065 (inactive); in test [16], -0.466 (inactive); in test [17], 0.026 (inactive); in [18] it was -0.303 (inactive); in test [19], 0.833. The composite z-score in test [14] was -13.8 (active); in test [20] it was 0.0037.

For `CCOC(=O)[C@H]1C/C=C/C[C@H](C(=O)OCC)C(=O)O[C@H]2[C@@H](OC)O[C@H](CO)[C@@H](OC(=O)Nc3ccc(OC)cc3)[C@@H]2OC1=O`, the z-score in [1] was 2.98; in test [2] it was 0.202; in test [3], 1.12; in test [4], -0.465; in [5] it was -0.274; in test [6], 1.89. Moreover, the z-score in [7] is 1.84 (inactive); in [8] it was -0.292; in test [9] it was -0.998; in [10], -1.29 (inactive); in [11], -1.45; in test [12], -0.0211 (inactive). Moreover, the z-score was -2.07 (inactive) in [13]; 0.979 (inactive) in test [15]; 0.864 (inactive) in test [16]; 0.391 (inactive) in test [17]; 1.25 (inactive) in test [18]; -1.08 in test [19]. The results for the composite z-score in [14] and in test [20] were 0.214 (inactive) and 0.191, respectively.

Consider `O=C1O[C@@H](c2ccccc2)[C@@H](c2ccccc2)N2[C@@H](c3ccccc3OCCO)[C@]3(C(=O)Nc4ccccc43)[C@@H](C(=O)NC[C@H](O)c3ccccc3)[C@H]12`, for which the z-score was -1.53 in test [1]; 0.0155 in [2]; -3.94 in test [3]; -3.32 in test [4]; -4.54 in [5]; -1.64 in [6]. Besides, the z-score in test [7] was 0.305 (inactive); in [8], -1.22; in test [9], -2.09; in test [10], -1.99 (inactive); in test [11], -1.03; in test [12], 0.587 (inactive). Also, the z-score in [13] was -6.16 (inactive); in test [15], 2.05 (inactive); in [16], 3.08 (inactive); in test [17], -0.0586 (inactive); in test [18], 0.495 (inactive); in [19] it was -6.99. The results for the composite z-score in test [14] and in [20] were 1.65 (inactive) and 0.311, respectively.

The record behind these values is PubChem BioAssay.
